From PubChem BioAssay
Compounds with a hit are over-represented: about 0.81% of the library has one in this group of screens.
LRH-1 inv ag: suppresses constitutive activity of human LRH-1 | O00482 | HEK293T StAR-luciferase reporter, LRH-1 transfected, 24 h | inhibition, % at 3.6 µM | actives 0.13% (n = 360,000);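 active means inhibition above the mean inhibition of all tested compounds plus 3 SD, cut at about 73% in these data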;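 further: 0% = DMSO wells and 100% = reporter-only cells lacking LRH-1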
Target sequence (O00482 whole entry, looked up): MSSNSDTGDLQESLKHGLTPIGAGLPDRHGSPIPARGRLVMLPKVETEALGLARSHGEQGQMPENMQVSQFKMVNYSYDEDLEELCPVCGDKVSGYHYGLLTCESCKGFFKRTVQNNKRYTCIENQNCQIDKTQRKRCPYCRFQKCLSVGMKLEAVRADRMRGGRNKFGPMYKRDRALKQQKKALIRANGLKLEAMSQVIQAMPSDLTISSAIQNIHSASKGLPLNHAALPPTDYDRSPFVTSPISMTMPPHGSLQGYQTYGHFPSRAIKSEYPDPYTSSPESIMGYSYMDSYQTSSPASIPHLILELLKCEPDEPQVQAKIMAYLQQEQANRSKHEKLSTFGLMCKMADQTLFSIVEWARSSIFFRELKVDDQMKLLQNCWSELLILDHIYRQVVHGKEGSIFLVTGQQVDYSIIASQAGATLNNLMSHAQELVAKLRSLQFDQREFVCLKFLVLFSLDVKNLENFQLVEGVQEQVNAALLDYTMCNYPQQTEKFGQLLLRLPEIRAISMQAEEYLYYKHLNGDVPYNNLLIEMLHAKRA
SRC3 inh: human NCOA3 inhibition; actives 0.17% (n = 360,000); Q9Y6Q9; AID 588352; HEK293 GAL4-SRC3 luciferase reporter, luminescence; inhibition, % at 3.6 µM;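 active means inhibition above a per-campaign cutoff, the mean of all compounds plus 3 SD, cut at about 60% in these data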;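 further: 0% = DMSO-treated cells and 100% = gossypol-treated cells at 36 µM; higher means less SRC3-driven luciferase light from the GAL4 reporter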
SRC1 inh: inhibitors of human steroid receptor coactivator 1 (SRC1); Q15788; HEK293 GAL4-SRC1 luciferase reporter, luminescence; inhibition, % at 3.6 µM; actives 0.12% (n = 360,000); AID 588354;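 active means inhibition above the campaign mean plus 3 SD, with each screening campaign given its own cutoff, cut at about 60% in these data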;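 further: 0% = DMSO treated cells and 100% = gossypol at 36 µM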
NCOA2 inhibitor: human SRC2 (NCOA2) inhibition | inhibition, % at 9 µM | AID 651957 | Q15596 | HEK293 GAL4-SRC2 luciferase reporter, luminescence | actives 0.17% (n = 370,000);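 active means inhibition above the mean inhibition of all tested compounds plus 3 SD, set per campaign, cut at about 52% in these data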;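 further: 0% = DMSO treated cells and 100% = cells given Gossypol at 36 µM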
COUP-TFII inh: inhibitors of human COUP-TFII (NR2F2); P24468; HEK293T NGFI-A luciferase reporter, luminescence; inhibition, % at 8.6 µM; actives 0.7% (n = 370,000);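 active means inhibition above a per-plate cutoff, mean inhibition of test wells between control levels plus 3 SD, cut at about 38% in these data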;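 further: cells cotransfected with COUP-TFII expression vector driving the NGFI-A reporter; 0% = median of COUP-TF2 test wells and 100% = reporter-only cells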
VP16 Luc counter: VP16 inhibition counter-screen for COUP-TFII; shares compounds with COUP-TFII inh; HEK293 Gal4-VP16 luciferase reporter, luminescence; inhibition, % at 8.5 µM; actives 25% (n = 2,500); AID 687007; in the data active means inhibition above about 13%
COUP-TFII conf: confirmation of human COUP-TFII (NR2F2) inhibitors; shares compounds with COUP-TFII inh; HEK293 NGFI-A luciferase reporter, luminescence; inhibition, % at 8.5 µM; AID 687008; actives 45% (n = 2,500);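 active means mean inhibition over three repeats above a set limit taken from the earlier primary screen, cut at about 38% in these data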;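 further: 100% = cells given the luciferase reporter alone without the COUP-TF2 vector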
* hit, by the source's call; nt = not tested or not shown.

SMILES	LRH-1 inv ag	SRC3 inh	SRC1 inh	NCOA2 inhibitor	COUP-TFII inh	VP16 Luc counter	COUP-TFII conf
CN(C)c1ccc(-[n+]2c(-c3ccccc3)cc(-c3ccccc3)cc2-c2ccccc2)cc1	90*	82*	59	-2	86*	27*	90*
O=C1NC2C(O)C(O)C(O)C(O)C2c2cc3c(c(O)c21)OCO3 (stereo not drawn)	98*	92*	93*	75*	80*	29*	80*
COc1ccc(N2CCN(C(CNC(=O)Oc3ccccc3)c3cccnc3)CC2)cc1 (stereo not drawn)	-5	1	12	-8	-3	nt	nt
C[C@]12CCC3C(CC[C@H]4C[C@H](O)CC[C@]34C)C1[C@@H](O)C[C@@H]2O (stereo partly drawn)	-6	3	-5	7	4	nt	nt
C=CCN1C(=O)NC(=O)C(CCc2ccncc2)(CCc2ccncc2)C1=O	-13	20	-13	-3	-14	nt	nt
CN1C2CCC1/C(=C/c1ccccn1)C(=O)/C2=C\c1ccccn1	3	50	-51	65*	63*	68*	85*
CCOC(=O)C1=C(C)c2ccccc2OC1(C(=O)OCC)c1ccccc1 (stereo not drawn)	-3	9	4	-8	9	nt	nt
C[C@H]1C[C@@H](C)C(=O)[C@@H]([C@H](O)CC2CC(=O)NC(=O)C2)C1	103*	93*	92*	72*	85*	6	70*
CC1CC(C)CC(C)C(O)C(C#N)=CC=CCC(C2CCCC2C(=O)O)OC(=O)CC(O)C(C)C1 (stereo not drawn)	98*	94*	94*	76*	84*	23*	80*
COc1ccc(CN2Cc3cnnn3-c3ccccc3C2C#N)cc1 (stereo not drawn)	36	46	23	43	59*	26*	13
COc1ccc(OCC(=O)N2CCN(C/C=C/c3ccccc3)CC2)cc1	-6	1	6	-29	7	nt	nt
Cc1ccc(-c2cc(-c3ccccc3)cc(-c3ccccc3)[n+]2-c2ccccc2)cc1	98*	84*	56	75*	76*	31*	89*
N=c1n(CCO)c2ccccc2n1Cc1ccccc1	2	21	15	-6	14	nt	nt
CCOC(=O)c1cccc(-[n+]2c(-c3ccccc3)cc(-c3ccccc3)cc2-c2ccccc2)c1	23	30	8	8	33	nt	nt
CC[C@@H]1C[C@H]2CC[C@H](O2)[C@H](C)C(=O)O[C@@H](C)C[C@@H]2CC[C@@H](O2)[C@@H](C)C(=O)O[C@H](C)C[C@H]2CC[C@H](O2)[C@H](C)C(=O)O[C@@H](C)C[C@@H]2CC[C@@H](O2)[C@@H](C)C(=O)O1	nt	nt	nt	-9	85*	24*	72*
